# According to the supplement of paper PMC8728848:
# The sample as a whole holds a higher share of the strongest signals than the screen did.
# B1: mCC1-Hexahis-Precomplexed (Mus musculus), P31809 (protein)
# chain: MELASAHLHKGQVPWGGLLLTASLLASWSPATTAEVTIEAVPPQVAEDNNVLLLVHNLPLALGAFAWYKGNTTAIDKEIARFVPNSNMNFTGQAYSGREIIYSNGSLLFQMITMKDMGVYTLDMTDENYRRTQATVRFHVHPILLKPNITSNNSNPVEGDDSVSLTCDSYTDPDNINYLWSRNGESLSEGDRLKLSEGNRTLTLLNVTRNDTGPYVCETRNPVSVNRSDPFSLNIIYGPDTPIISPSDIYLHPGSNLNLSCHAASNPPAQYFWLINEKPHASSQELFIPNITTNNSGTYTCFVNNSVTGLSRTTVKNITVLEPVTQPFLQVTNTTVKELDSVTLTCLSNDIGANIQWLFNSQSLQLTERMTLSQNNSILRIDPIKREDAGEYQCEISNPVSVRRSNSIKLDIIFDPTQGGLSDGHHHHHH
# Columns and labels:
# Experiment in all cases: glycan array binding signal (z-score within array); higher = stronger binding
# Conditions in all cases: glycan notation: IUPAC condensed, linker removed
# [1] = molecular target: Man(a1-3)[Man(a1-6)]Man(a1-6)[Man(a1-3)]Man(b1-4)GlcNAc(b1-4)GlcNAc
# How it was run: (§1)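 Negative Z-scores can be read as non-binding. The Z-score is calculated within each array and then averaged across arrays of one protein sequence at different concentrations or buffers and across linkers. Arrays, 3228 in all, were curated from the Consortium for Functional Glycomics database and kept only where the protein sequence was available.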
# [2] = molecular target: Neu5Ac(a2-3)Gal(b1-4)GlcNAc(b1-2)[Neu5Ac(a2-3)Gal(b1-4)GlcNAc(b1-6)]Man(a1-6)[Neu5Ac(a2-3)Gal(b1-4)GlcNAc(b1-2)Man(a1-3)][GlcNAc(b1-4)]Man(b1-4)GlcNAc(b1-4)GlcNAc
# How it was run: as §1
# [3] = molecular target: Neu5Ac(a2-3)Gal(b1-4)GlcNAc(b1-3)Gal(b1-4)GlcNAc(b1-2)Man(a1-3)[Neu5Ac(a2-3)Gal(b1-4)GlcNAc(b1-3)Gal(b1-4)GlcNAc(b1-2)Man(a1-6)]Man(b1-4)GlcNAc(b1-4)GlcNAc
# How it was run: as §1
# [4] = molecular target: Neu5Ac(a2-3)Gal(b1-4)GlcNAc(b1-3)Gal(b1-4)GlcNAc(b1-3)Gal(b1-4)GlcNAc(b1-2)Man(a1-3)[Neu5Ac(a2-3)Gal(b1-4)GlcNAc(b1-3)Gal(b1-4)GlcNAc(b1-3)Gal(b1-4)GlcNAc(b1-2)Man(a1-6)]GalNAc
# How it was run: as §1
# [5] = molecular target: Neu5Ac(a2-3)Gal(b1-4)GlcNAc(b1-3)Gal(b1-4)GlcNAc(b1-3)GalNAc
# How it was run: as §1
# [6] = molecular target: Neu5Ac(a2-3)[GalNAc(b1-4)]Gal(b1-4)GlcNAc(b1-3)GalNAc
# How it was run: as §1
# [7] = molecular target: Neu5Ac(a2-6)Gal(b1-4)GlcNAc(b1-3)Gal(b1-4)GlcNAc(b1-3)Gal(b1-4)GlcNAc(b1-2)Man(a1-3)[Neu5Ac(a2-6)Gal(b1-4)GlcNAc(b1-3)Gal(b1-4)GlcNAc(b1-3)Gal(b1-4)GlcNAc(b1-2)Man(a1-6)]GalNAc
# How it was run: as §1
# [8] = molecular target: Neu5Ac(a2-6)Gal(b1-4)GlcNAc(b1-3)Gal(b1-4)GlcNAc(b1-3)[Neu5Ac(a2-6)Gal(b1-4)GlcNAc(b1-3)Gal(b1-4)GlcNAc(b1-6)]GalNAc
# How it was run: as §1
# [9] = molecular target: Neu5Ac(a2-6)Gal(b1-4)GlcNAc(b1-3)Gal(b1-4)[Fuc(a1-3)]GlcNAc(b1-3)Gal(b1-4)[Fuc(a1-3)]GlcNAc
# How it was run: as §1
# [10] = molecular target: Neu5Ac(a2-6)GalNAc
# How it was run: as §1
binder,measurement,setting,value
B1,glycan array binding signal (z-score),[1],-0.197
same,glycan array binding signal (z-score),[2],-0.045
same,glycan array binding signal (z-score),[3],7.65
same,glycan array binding signal (z-score),[4],7.6
same,glycan array binding signal (z-score),[5],-0.119
same,glycan array binding signal (z-score),[6],3.55
same,glycan array binding signal (z-score),[7],4.99
same,glycan array binding signal (z-score),[8],9.54
same,glycan array binding signal (z-score),[9],-0.116
same,glycan array binding signal (z-score),[10],-0.234
